According to PubChem BioAssay (NCI):
About 83,000 compounds went through this panel and 20% of them were active in at least one assay; those are over-represented in the sample as a whole.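 Step 1: grow cells in 96-well plates. Step 2: add test compound at a single concentration. Step 3: incubate 48 h. Step 4: record percent growth.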 A number with no mark means an inactive call. Activity calls are given as the source filed them.

Tested on: HOP-62 NSCLC
Experiment: NCI-60 one-dose screen, 48 h (100 = growth as untreated, 0 = no growth, -100 = all killed)
Conditions: 10 µM unless noted
Protocol: Growth inhibition of the HOP-62 human Non-Small Cell Lung tumor cell line is measured as a screen for anti-cancer activity. Cells are grown in 96 well plates and exposed to the test compound for 48 hours. Compounds are tested at a single concentration, which is 10^-5 M for most compounds. The reported endpoint is percent growth (GI% or GIPRCNT), where numbers from 0 - 100% represent growth inhibition, and numbers from -100% - 0 represent cell death. For example, a value of 40 represents 60% growth inhibition. A value of 0 means no net growth occurred over the course of the experiment. A value of -40 indicates 40% of cells at the beginning of the experiment died by the end of the experiment. A value of -100 means all cells are dead at the end of the experiment.
NCI-60 Human Tumor Cell Lines Screen was performed using the standard one-dose NCI protocol, which is described in more detail at https://dtp.cancer.gov/discovery_development/nci-60/default.htm.
Compounds with GIPRCNT values below 10 were considered active. Activity score was based on GIPRCNT using the following formula: […]
Score is 0 for GIPRCNT values of 100 or above, 50 for GIPRCNT values of 0, and 100 for GIPRCNT values of -100.

Structure (SMILES)	growth
CC(C)N=C(NC(C)C)N1CC1	108%
Cc1cc(CCl)c(C)cc1CCl	15.3%
CN=C(NN)NN	135%
C=C=[CH][Sn]([c]1ccccc1)([c]1ccccc1)[c]1ccccc1	-63.6% (active)
O=C1NC(=S)NC(=O)C1=Cc1ccccc1	101%
CCCCCN(CCCCC)CC(O)c1ccc(C)c(Cl)c1 (stereo not given)	90.1%
CCC(CC)(c1ccccc1)C(OC(N)=O)c1ccccc1 (stereo not given)	84.7%
CCCCCCCC(=O)OCC/C=C/C1OC1C1OC(=O)/C=C\C=C\c2nc(oc2C)/C=C(/C)CCC2OC2C1OC(=O)NC(C)=O (stereo not given)	-11.6% (active)
O1[As]2O[As]3O[As]1O[As](O2)O3	-41.6% (active)
COC(=O)C[Se]C(=O)c1ccccc1OC(C)=O	32.7%
N#Cc1ncc(/N=C/c2ccc(N(CCCl)CCCl)cc2)s1	96.1%
CCCC(C)(C)c1ccc2c(c1)OC(C)(C)[C@@H]1CC=C(C)C[C@@H]21	90.4%
O=C1NC2(CCNCC2)Nc2ccccc21	96.6%
O=C(O)CC(Br)C(=O)CBr (stereo not given)	105%
COc1cc(C2CC(=O)Nc3nc(N)[se]c32)c(OC)c2c1OCO2 (stereo not given)	32.7%
COC[CH2][Hg][C]#[C][Hg][CH2]COC	98.5%
CN(Cc1cccnc1)N=O	93.1%
CCOc1cc(/C=N\Nc2nnc(C)n2N)c(C)cc1N(CCCl)CCCl	22.6%
OC1(c2ccccc2F)c2ccccc2C2=NCCN21 (stereo not given)	84.9%
CC(C)(O)/C=C/C(=O)[C@](C)(O)[C@H]1[C@H](O)C[C@@]2(C)[C@@H]3CC=C4[C@@H](C=C(O)C(=O)C4(C)C)[C@]3(C)C(=O)C[C@]12C	-64.2% (active)

Structure (SMILES)	growth
O=S(=O)(F)c1ncnc2nc[nH]c12	86.5%
N#[N+]c1nc2nc(N)[nH]c(=O)c2[nH]1	92.5%
CCC[CH2][Sn]([CH2]CCC)([CH2]CCC)[O]C(=O)CC	-88.9% (active)
CC(C)CCC[C@@H](C)[C@H]1CC[C@H]2[C@@H]3CC=C4C[C@@H](OC(=O)Cc5ccc(N(CCCl)CCCl)cc5)CC[C@]4(C)[C@H]3CC[C@]12C	105%
Cc1ccc(N)cc1[As]=[As]c1cc(N)ccc1C (stereo not given)	14.9%
CC[C@H](C)[C@H](NC(=O)Nc1ccccc1)C(=O)N(C)[C@H](C[C@@H](OC(C)=O)c1nc(C(=O)N[C@@H](Cc2ccccc2)C[C@H](C)C(=O)OC)cs1)C(C)C	20.3%
CCCCCCCCCCCCOc1ccc(C(=O)Oc2ccc(CSP3(=O)OCC4OC(n5cnc6c(N)ncnc65)C(F)C4OP(=O)(O)OCC4OC(n5ccc(=O)[nH]c5=O)C(F)C4O3)cc2)cc1 (stereo not given)	115%
Nc1ccc(N)c2c1Oc1ccccc1O2	95.5%
CC(CC(C#N)(c1ccccc1)c1ccccc1)N1CCOCC1 (stereo not given)	97.6%
Nc1cccc(CC(=O)Nc2ccc(S(=O)(=O)F)cc2)c1	90.3%
O=S(=O)(c1ccc(Cl)cc1)C(Cl)(Cl)Cl	78.5%
COc1ccc(C2SCC(=O)Nc3c2c(C)nn3-c2nc3ccc(C)cc3s2)cc1O (stereo not given)	38.3%
CC1(C)N=C(N)N=C(N)N1c1ccc(CCCCc2ccc(Cl)cc2S(=O)(=O)F)c(Cl)c1	33.4%
CC(C)(C)N(Cc1ccccc1)N=O	99.4%
CC1(C)N=C(N)N=C(N)N1c1ccc(CCCCc2ccc(S(=O)(=O)F)cc2)cc1	31.9%
c1cnc2c(c1)ccc1ncccc12	103%
NC(=O)SCC(=O)Nc1ccc([As](=O)(O)O)cc1	136%
COc1cc(CNCCc2ccc(Cl)cc2)cc(OC)c1O	83.3%
CNC(=O)O/N=C(/C)c1ccc(Cl)cc1	99.4%
COP(=S)(OC)Oc1ccc(SC)c(C)c1	95.4%
